Screens: PubChem BioAssay, National Center for Advancing Translational Sciences (NCATS)
Tau ThT inhib = blocks human tau fibril formation measured by thioflavin T | recombinant tau K18 P301L, heparin-induced fibrillization, ThT fluorescence | Potency, µM (titrated, usually from 57.4 µM), for inactives: at the top dose activity, negative = inhibition, actives largely listed as inhibitors | actives 2.1% (n = 270,000) | AID 1460 | P10636; further: nearly all actives have a fitted effect of over 55% in size
Target sequence (P10636 561-689 P618L limits assumed): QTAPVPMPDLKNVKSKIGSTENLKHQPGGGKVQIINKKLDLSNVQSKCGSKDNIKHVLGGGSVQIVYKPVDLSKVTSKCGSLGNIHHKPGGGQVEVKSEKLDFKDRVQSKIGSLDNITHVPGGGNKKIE
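Tau K18 P301L fragment (15 uM unlabeled plus 0.24 uM Alexa 594-labeled) in 100 mM sodium acetate pH 7 with compound, fibrillization induced by 20 uM heparin for 6 hr at 37 C. Thioflavin T (30 uM) added, fluorescence read after 1 hr (ex 450, em 510 nm).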
Tau fibril FP = blocks human tau fibril formation measured by polarization | P10636 | K18 P301L tau heparin fibrillization, Alexa594 FP, 6 h | Potency, µM (series often up to 57.7 µM), for the others: at the top dose activity, negative = inhibition, most hits filed as inhibitors | actives 0.39% (n = 280,000); further: nearly all actives have a fitted effect of over 55% in size
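Quantitative HTS format: compounds meet 15 uM recombinant K18 P301L tau and Alexa 594-tau tracer in 100 mM sodium acetate pH 7; 20 uM heparin triggers fibrillization at 37 C over 6 hr; FP gives the signal.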
KDM4E inh = blocks human JMJD2E demethylase activity; actives 1.6% (n = 230,000); Potency, µM (top dose mostly 57.1 µM), for the others: at the top dose activity change, negative = inhibition, usual class: inhibitors; JMJD2E catalytic domain, FDH-coupled NADH fluorescence (FDH is formaldehyde dehydrogenase); B2RXH2; active means well fitted inhibition curve with a large enough effect, not every such curve was filed as active; inconclusive means small, poorly fitted or top-dose-only effect, or another doubt; inactive means no such curve, though single readings can be large or run the other way;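 further: 0% = wells with enzyme and -100% = buffer wells without enzyme; nearly all actives have a fitted effect of over 50% in size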
GoLoco inh red = RGS12 GoLoco-Gai1 interaction inhibition; Potency, µM (top dose mostly 61.6 µM), for inactives: at the highest dose activity, negative = inhibition, hits mostly inhibitors; Gai1:RGS12 GoLoco peptide FP, rhodamine, 10 min; P63096; actives 0.44% (n = 230,000); AID 880; active means well fitted inhibition curve with a large enough effect, not every such curve was filed as active; inactive means no such curve, though single readings can be large or run the other way; further: nearly all actives have a fitted effect of over 30% in size
Target sequence (P63096 whole entry, looked up): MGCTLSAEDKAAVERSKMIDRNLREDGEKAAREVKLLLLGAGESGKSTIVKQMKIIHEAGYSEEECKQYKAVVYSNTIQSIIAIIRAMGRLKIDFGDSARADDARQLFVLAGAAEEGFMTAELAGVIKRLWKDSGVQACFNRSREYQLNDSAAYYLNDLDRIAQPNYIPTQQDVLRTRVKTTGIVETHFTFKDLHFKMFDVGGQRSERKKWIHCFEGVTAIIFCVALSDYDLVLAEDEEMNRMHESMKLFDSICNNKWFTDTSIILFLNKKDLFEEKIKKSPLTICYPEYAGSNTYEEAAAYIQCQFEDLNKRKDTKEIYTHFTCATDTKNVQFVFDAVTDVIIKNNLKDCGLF
Tau fluor cs = counter-screen for tau fibril formation inhibitors. tau K18 P301L Alexa594 fluorescence, heparin fibrillization. Potency, µM (top dose mostly 57.7 µM), for inactives: top-dose activity change, negative = decrease. actives 0.93% (n = 280,000); further: nearly all actives have a fitted effect of over 55% in size
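Human tau K18 P301L (15 uM unlabeled, 0.24 uM Alexa 594-labeled) in 100 mM sodium acetate pH 7 with 20 uM heparin, 6 hr at 37 C. ThT 30 uM added, 1 hr ambient; Alexa 594 FP and total fluorescence read at 555/632 nm.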
Active calls of the source: *; u = inconclusive; x = not tested or not shown; [ ] = another dose, or the depositor's remark. The list is not random: actives were taken first. Their share in the collection is about 3.4%. Unless noted, the call rests on the fitted dose curve; in most records, active means well fitted curve in the direction sought with a large enough effect; inconclusive means small, poorly fitted or top-dose-only effect, or another doubt; inactive means no such curve, though single readings can be large; an effect the other way counts as inactive or inconclusive. Unless noted, on the % scale 0 is the no-effect control and ±100 the full control effect; potency means the concentration at half of the fitted maximal effect.

SMILES	Tau ThT inhib	Tau fibril FP	KDM4E inh	GoLoco inh red	Tau fluor cs
COc1ccc(-c2cc(-c3ccc(OC)c(OC)c3)n[nH]2)c(O)c1	-9%	2%	u	4%	16µM*[quencher]
CC(=O)/C=C/c1ccccc1O	-15%	u	-13%	2%	0%
O=[N+]([O-])c1ccc(Sc2cccc[n+]2[O-])c2nonc12	5µM*	u	57%	-35%	13µM*[quencher]
COc1cccc(NC(=O)CSC2=C(C#N)C(c3ccco3)C3=C(CCCC3=O)N2)c1 (stereo not drawn)	-13%	-8%	u	-5%	-23%
COc1ccc(-c2cc(C)no2)cc1S(=O)(=O)NC(C)C	4%	-3%	x	x	2%
Fc1ccc(Nc2c(-c3c[nH]c4ccccc34)nc3ccccn23)cc1	-11%	-5%	x	x	7.1µM*[quencher]
CCOC(=O)c1ccccc1NS(=O)(=O)c1c(-c2ccc(C)cc2)csc1C(=O)OC	-1%	-12%	x	x	-25%
Cc1ccc(Nc2nnc(SCC(=O)Nc3cccc(S(=O)(=O)N4CCCCC4)c3)s2)cc1	-1%	-13%	5%	-38%	7.9µM*[quencher]
O=C(/C=C/c1ccc2c(c1)OCO2)Nc1nc(-c2ccccc2)cs1	u	-12%	u	11%	u
CCN1CCN(c2cc(C)c3cc(NC(=O)/C=C/c4ccc(OCCC(C)C)cc4)ccc3n2)CC1	7.1µM*	5%	x	x	u
Cc1ccc(S(=O)(=O)c2nc(Nc3nccs3)sc2Cl)cc1	u	2%	-2%	20%	16µM*[quencher]
CN1c2ccccc2-c2nc(SCC(=O)Nc3ccccc3)ncc2S1(=O)=O	4%	u	x	x	-18%
O[C@H]1[C@H]2c3cc4c(cc3CN3CCC(=C[C@@H]1O)[C@H]23)OCO4	-3%	-4%	x	-3%	-1%
COc1cccc(NC(=O)Cn2c(=O)n(Cc3ccc4c(c3)OCO4)c(=O)c3oc4ccccc4c32)c1	u	28µM*	x	x	u
CC1CC(OCC(O)CN2CCOCC2)CC(C)(C)C1 (stereo not drawn)	1%	-6%	11%	8%	3%
C=CCSc1nnc(-c2ccccc2N=Cc2c(C)[nH]n(-c3ccccc3)c2=O)c(=O)[nH]1	u	-9%	8%	14%	-18%
O=C(NCCc1ccccc1)c1ccc2c(c1)N(Cc1ccc(Cl)cc1)C(=O)c1ccccc1S2(=O)=O	7%	u	x	x	u
CCc1ccccc1NC(=O)c1cnc2sc(N3CCCC3)nn2c1=O	-10%	-8%	x	x	-13%
CC[n+]1c(/C=C/c2c[nH]c3ccccc23)ccc2cc(C)ccc21	2µM*	u	-11%	214%	1.3µM*[fluorescent]
Cc1ccc(S(=O)(=O)Nc2ccc(NC(=O)Nc3ccc(F)cc3F)cc2)cc1	-5%	u	1%	9%	11µM*[quencher]
N#CC1=C(N)C2=C(N3CCCCC3)CCCC2C1(C#N)C#N (stereo not drawn)	32µM*	u	u	3%	u
O=[N+]([O-])c1cccnc1N1CCC(c2cc(-c3ccc(Cl)cc3Cl)n[nH]2)CC1	13µM*	-9%	-4%	-4%	u
CC[n+]1c(C)n(C)c2cc(S(=O)(=O)N(C)C)ccc21	-9%	-3%	10µM*	12%	-8%
COc1ccc(CNC(=O)c2ccc(CSc3nc4ccncc4n3Cc3ccccc3F)cc2)cc1	2%	1%	x	x	-28%
Cc1cccc(CSc2cn(CC(=O)N3CCCC3)c3ccccc23)c1	u	8%	x	x	-18%
SMILES	Tau ThT inhib	Tau fibril FP	KDM4E inh	GoLoco inh red	Tau fluor cs
COc1ccccc1N1C(=O)CC(Nc2ccc(N3CCOCC3)cc2)C1=O (stereo not drawn)	28µM*	-7%	u	-25%	-20%
COc1ccc(C2C=C(c3ccccc3)Nc3nc(NS(=O)(=O)c4ccccc4)nn32)cc1 (stereo not drawn)	1%	-2%	x	x	-4%
CCn1c(CN2CCCCC2)nc2cc(NC(=O)c3cccc([N+](=O)[O-])c3)ccc21	-2%	10%	x	x	-11%
CCOc1cnn(-c2cc(Oc3ccc(C)cc3)ncn2)c(=O)c1Cl	-18%	1%	7%	0%	-16%
CC(=O)c1cccc(N=Nc2c(C)[nH]c3ccccc23)c1	10µM*	-10%	1%	162%	14µM*[quencher]
CCOC(=O)C1=C(CS(=O)(=O)c2ccc(C(C)(C)C)cc2)NC(=O)NC1c1cccc(OC)c1 (stereo not drawn)	-8%	6%	x	x	-12%
O=C(Nc1cccc(S(=O)(=O)N2CCCCC2)c1)Nc1ccc(Cl)cc1Cl	14%	14µM*	-3%	5%	u
Cc1cccc(-c2nc(S(=O)(=O)c3ccccc3)c(N3CCN(c4ccccc4)CC3)o2)c1	5%	2%	x	x	-14%
COc1ccc(-n2nnnc2SCC(=O)Nc2ccccc2N2CCOCC2)cc1OC	10µM*	-80%	10%	13%	-17%
CCOC(=O)c1c(C)oc2c1c(C(c1ccncc1)N1CCOCC1)c(O)c1ccccc12 (stereo not drawn)	14µM*	2%	u	18%	u
COc1ccccc1NC(=O)Cn1c(=O)n(Cc2ccccc2)c(=O)c2c1c1cc(C)ccc1n2C	-1%	u	x	x	-7%
NC(=S)N/N=C/c1ccc2ccccc2c1	12%	-2%	-3%	3%	-3%
COc1ccc(/C=N/Nc2nc3ccccc3o2)cc1O	u	u	-4%	-11%	u
Cc1ccc(C(=O)NCCNc2ccc(Cl)cc2[N+](=O)[O-])o1	16µM*	-14%	0%	-6%	-25%
COc1ccc(/C=C/C(=O)Nc2ccc3nc(N4CCC(C)CC4)cc(C)c3c2)cc1OC	3.5µM*	13%	x	x	3.5µM*[quencher]
CCCn1c(=O)c2sccc2n2c(CCCC(=O)Nc3cccc(CC)c3)nnc12	-6%	1%	x	x	-12%
O=[N+]([O-])c1ccc(/C=N/Nc2nc(N3CCCC3)nc(N3CCCC3)n2)o1	18µM*	-6%	u	104%	-21%
O=C(CNC(=O)c1ccncc1)N/N=C/c1ccc(O)cc1O	2%	-3%	20µM*	12%	-4%
CCOc1ccc(NC(=O)CSc2nnc(CNC(=O)C34CC5CC(CC(C5)C3)C4)n2CC)cc1	-16%	11%	x	x	-19%
COc1cc(OC)cc(-c2nnc(Sc3ccc(C=O)cc3[N+](=O)[O-])o2)c1	25µM*	-13%	-3%	-16%	u
COc1cc([N+](=O)[O-])cc(/C=N/NC(=O)c2cncc(Br)c2)c1O	13µM*	4%	14µM*	8%	-16%
Fc1ccc(Nc2nc(SCc3ccccc3F)nc3ccccc23)cc1	u	7.9µM*	x	x	u
COc1cc([N+](=O)[O-])c2ncsc2c1	9%	6%	3%	12%	14%
COc1ccc(C2Nc3ccc4ccccc4c3-c3c2c(=O)oc2ccccc32)cc1 (stereo not drawn)	6%	u	3.2µM*	-9%	u
O=S(=O)(Nc1ccc(Br)cc1F)c1ccc2nc(-c3ccccc3)[nH]c2c1	u	14µM*	x	x	-14%
